DT40 TDP1 no CPT: qHTS for Inhibitors of human tyrosyl-DNA phosphodiesterase 1 (TDP1): qHTS in cells in absence of CPT; DT40 Tdp1-/- hTDP1 cells, no CPT, ATP luminescence, 48 h; Potency, µM (titrated, usually from 46.2 µM), inactives show at the top dose activity change, negative = growth inhibition, most hits filed as inhibitors; 420,000 compounds, 15% hits; AID 686978, 2013; further: nearly all actives have a fitted effect of over 55% in size
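Readout: luminescence from CellTiter-Glo after 30 min in the dark at RT. Cells: DT40 Tdp1-/- with stable hTDP1, 400/well. Exposure: compounds alone, ≥48 hr, 37 °C.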
12-LOX inh: blocks human arachidonate 12S-lipoxygenase. P18054. purified 12hLO, xylenol orange hydroperoxide absorbance. Potency, µM (top dose mostly 108 µM), for the others: top-dose activity change, negative = inhibition, actives largely listed as inhibitors. 580,000 compounds, 1.1% hits
Target sequence (P18054 whole entry, looked up): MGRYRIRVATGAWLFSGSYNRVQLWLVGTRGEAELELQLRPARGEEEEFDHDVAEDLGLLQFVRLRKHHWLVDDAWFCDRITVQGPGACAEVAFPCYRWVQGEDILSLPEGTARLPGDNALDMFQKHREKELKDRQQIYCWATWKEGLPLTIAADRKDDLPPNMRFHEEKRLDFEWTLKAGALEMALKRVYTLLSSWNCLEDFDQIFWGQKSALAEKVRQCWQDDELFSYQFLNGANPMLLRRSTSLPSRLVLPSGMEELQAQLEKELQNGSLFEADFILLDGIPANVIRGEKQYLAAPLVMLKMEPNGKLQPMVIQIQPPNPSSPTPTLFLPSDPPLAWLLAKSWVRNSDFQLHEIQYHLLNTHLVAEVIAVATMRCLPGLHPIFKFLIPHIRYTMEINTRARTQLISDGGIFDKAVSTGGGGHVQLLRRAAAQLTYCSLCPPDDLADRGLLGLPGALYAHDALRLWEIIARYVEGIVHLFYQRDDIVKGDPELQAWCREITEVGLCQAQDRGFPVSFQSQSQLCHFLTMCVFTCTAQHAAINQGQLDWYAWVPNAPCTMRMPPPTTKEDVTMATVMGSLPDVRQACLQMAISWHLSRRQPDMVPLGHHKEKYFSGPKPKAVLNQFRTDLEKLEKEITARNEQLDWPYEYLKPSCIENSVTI
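Purified human 12hLO at 150 nM in 25 mM Hepes, 0.01% Triton X-100, pH 7.0, preincubated 15 min at room temperature with compound. Reaction started with 40 uM arachidonic acid, 30 min at room temperature. Hydroperoxide measured by Fe-xylenol orange, 573/405 nm absorbance ratio.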
Gal4-VP16 FLuc: Gal4-VP16 reporter inhibition counter-screen; Drosophila S2 Gal4-VP16 UAS-luciferase, luminescence, 20 h; Potency, µM (series often up to 53.6 µM), for inactives: at the highest dose activity, negative = inhibition, hits mostly inhibitors; 310,000 compounds, 3.5% hits; AID 2546;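 further: Gal4-VP16 expression switched on by copper sulfate through the metallothionein promoter; nearly all actives have a fitted effect of over 50% in size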
RORg inh: ROR gamma (mouse) transcription inhibition | AID 2551 | P51450 | Drosophila S2 Gal4-RORgamma UAS-luciferase reporter, 20 h | Potency, µM (top dose mostly 53.6 µM), without a hit: at the top dose activity change, negative = inhibition, hits mostly inhibitors | 310,000 compounds, 5.4% hits; further: nearly all actives have a fitted effect of over 60% in size
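A Gal4/UAS one-hybrid system in insect cells: metallothionein-promoter Gal4–ROR gamma fusion plus Photinus luciferase reporter. Copper sulfate 700 uM final, 20 hr ambient incubation, luminescent detection after 10 min with reagent.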
ELG1 DNA repair: inhibitors of ELG1-dependent DNA repair in HEK293T cells; HEK293T ELG1-luciferase reporter, luminescence, 16 h; DNA damage induced by 5-fluorouridine; Potency, µM (doses to about 46.1 µM), for inactives: top-dose activity change, negative = inhibition, hits mostly inhibitors; 330,000 compounds, 2.3% hits; AID 504467; further: nearly all actives have a fitted effect of over 55% in size
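5-Fluorouridine DNA damage + compound/DMSO, 2,000 cells/well, 16 h, 37 °C/5% CO2. ONE-Glo, 30 min RT, luminescence. Readout = decrease in reporter signal.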
TDP1 cell CPT: growth inhibition of DT40 Tdp1-/-;hTDP1 cells with camptothecin (screen for TDP1 inhibitors); chicken DT40 Tdp1-/-;hTDP1 cells + 20 nM CPT, ATP luminescence, 48 h; Potency, µM (doses to about 46.2 µM), without a hit: at the highest dose activity change, negative = growth inhibition, most hits filed as inhibitors; 420,000 compounds, 12% hits; further: nearly all actives have a fitted effect of over 55% in size
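Chicken DT40 Tdp1-/- cells stably complemented with human TDP1 were seeded at 400 cells/well in medium containing 20 nM camptothecin, exposed to pin-transferred compounds, and grown at 37 °C for at least 48 hr. Viability was read as ATP luminescence.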
The depositor's hits bear a star; u = inconclusive; x = no result given; [ ] = another dose, or the depositor's remark. The list is not random: actives were taken first. Their share in the collection is about 15%. The call rests on the fitted dose curve; in most records, active means well fitted curve in the direction sought with a large enough effect; inconclusive means small, poorly fitted or top-dose-only effect, or another doubt; inactive means no such curve, though single readings can be large; an effect the other way counts as inactive or inconclusive. On the % scale 0 is the no-effect control and ±100 the full control effect; potency means the concentration at half of the fitted maximal effect.

SMILES | DT40 TDP1 no CPT | 12-LOX inh | Gal4-VP16 FLuc | RORg inh | ELG1 DNA repair | TDP1 cell CPT
Cc1c(N(Cc2ccccc2F)S(C)(=O)=O)c(=O)n(-c2ccccc2)n1C | x | 26% | x | x | x | x
COc1ccc(NCc2nc3ccccc3n2CCOc2ccccc2C)cc1 | u | 3% | x | x | x | 18µM*
CC(=O)Nc1ccc(S(=O)(=O)NCCc2cc3c(C)ccc(C)c3[nH]c2=O)cc1 | -13% | 13%[57.4 µM] | -5% | 34% | 2% | -16%
Cc1nc(/N=C(\N)NC(=O)c2ccccc2N)nc2ccccc12 | x | 9% | x | x | x | x
COc1ccc(NC(=O)COc2ccc(C)nc2[N+](=O)[O-])cc1S(N)(=O)=O | u | 0% | x | x | 11% | 9.2µM*
O=C(COc1ccc(F)cc1)Nc1cc(S(=O)(=O)N2CCCCC2)ccc1N1CCCCC1 | 18µM* | 6.3µM* | x | x | u | 13µM*
CCOC(=O)c1c(NC(=O)CSc2nc3cc(Cl)ccc3s2)sc(C(C)=O)c1C | x | -15% | -2% | 29% | -9% | x
Cc1cccc(OCCc2noc(C3CCNC3)n2)c1 (centres undefined) | x | 28% | x | x | x | x
COc1ccc(-c2csc(CCn3nc(C)cc3C)n2)cc1OC | -7% | 9% | -1% | 16% | -22% | u
O=C1NC(=Nc2cccnc2)S/C1=C/c1ccc(F)cc1 | 3.3µM* | 45% | 1% | 7% | 15% | 2.9µM*
CC(C)[C@@H]1Cc2[nH]c(=S)[nH]c(=O)c2[C@H](CCc2ccccc2)O1 | u | 45µM* | x | x | x | u
O=C(Nc1ccc(Nc2ccccc2)cc1)C(Cl)Cl | 1.8µM* | -14% | -3% | -27% | -15% | 1.2µM*
COc1ccc(-c2cn(-c3ccc(C)c(C)c3)c(=S)[nH]2)cc1OC | 16µM* | 28µM* | 13µM* | u | 0% | -23%
CCCn1c(CCC(=O)Nc2cc(C(=O)OC)cc(C(=O)OC)c2)nc2cccnc21 | u | -12% | x | x | x | 29µM*
O=C(NNC(=O)C1CCC(c2ccccc2)CC1)c1ccc(Br)cc1 (centres undefined) | x | -44% | x | x | x | x
Cc1nc2ccccc2c2oc(C(=O)NCc3ccccn3)cc12 | u | 23% | -4% | -20% | 18µM* | u
COc1ccc(C(=O)Nc2ccc3oc(-c4ccncc4)nc3c2)cc1Br | x | -24% | x | x | x | x
COCCNC(=O)C1(C)CCCN(C(=O)c2cccc(C(F)(F)F)c2)C1 (centres undefined) | -17% | -9% | x | x | x | -18%
COc1ccc(CNC(=O)c2cnn(-c3ccccc3)c2-n2cccc2)cc1OC | 18µM* | 2% | x | x | x | u
Cc1nc2scc(CC(=O)NCc3ccco3)n2c(=O)c1-c1cc(C)n(-c2ccccc2F)n1 | x | 1% | x | x | x | x
CC(=O)c1ccc(S(=O)(=O)NCCC(=O)NC2CCC(C)CC2)cc1 (centres undefined) | x | 6% | x | x | x | x

Screens deposited in PubChem BioAssay by National Center for Advancing Translational Sciences (NCATS).
